# HSF1 inhib: HSF1 inhibitors in luciferase reporter cells, primary screen, cell-based, NIH3T3, luminescence. NIH3T3-HGL HSE-luciferase, MG132-induced, luminescence 8 h; hits give low values. activity change, negative = inhibition, % at 7.5 µM (by protocol). 0.77% of 300,000 active. AID 2098, 2009;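 active = more than half of replicate wells show activity change below -50%, luminescence cut by over half; inconclusive = some wells, but at most half, below -50%; inactive = no replicate well below -50%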;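 note: luciferase reports HSF-1 transcriptional activity via heat shock element; 0% = median of DMSO wells and -100% = zero luminescence signal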
# Wnt bcat act: Wnt/beta-catenin pathway activators, primary screen, cell-based, plate reader, single point. Wnt/beta-catenin reporter cell assay, activator. activation, % at 9.35 µM. 1.2% of 300,000 active. AID 743398, 2014; in the data active = activation above about 30%, passing the limit was not always enough; inconclusive = no clear call, values can overlap the other calls;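 note: 0% = neutral control wells and 100% = positive control wells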
# esBAF inh: Bmi1 luciferase reporter increase in mESCs, primary screen, esBAF inhibitor project, mouse ES cells, Bmi1 luciferase knock-in, single point | AID 602393, 2012 | 24 h; 100% = twice the neutral-well signal | reporter increase, % at 12.5 µM | 2% of 350,000 active; in the data active = activation above about 40%; inconclusive = no clear call, values can overlap the other calls;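 note: 0% = median of the plate's neutral control wells and 100% = double that signal; a rise in the Bmi1 reporter signal indicates esBAF inhibition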
# MITF act: activators of MITF-driven TRPM1 promoter reporter, primary screen, cell-based, SK-MEL-5, luciferase, single point | 0.75% of 300,000 active | activation, % at 12.5 µM | AID 588334, 2011 | SK-MEL-5 TRPM1-promoter luciferase, 24 h; % of positive control, neutral wells = 0;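 active = mean activation of at least 80% with every replicate also reaching 80%; inconclusive = mean reaches 80% but some replicate falls short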;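 note: 0% = neutral control wells and 100% = parthenolide positive control wells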
# HSF-1 act: HSF-1 activators, primary screen, NIH3T3-HGL cells, MG132 stress, luminescence, single point | NIH3T3-HGL HSF-1 luciferase reporter, 8 h; 100% = twice DMSO control signal | 1.7% of 300,000 active | activation, % at 9 µM;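 active = mean replicate activation of at least 50% with a set share of replicates each reaching 50%; inconclusive = only one of those two conditions met; inactive = mean below 50% and too few replicates reaching it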;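 note: 0% = median of the neutral control wells and 100% = twice that signal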
# Numbers without * were called inactive; u = inconclusive; x = no result shown. Compounds with a hit are over-represented: about 3.8% of the library has one in this group of screens.
SMILES,HSF1 inhib,Wnt bcat act,esBAF inh,MITF act,HSF-1 act
C[C@H]1CN([C@@H](C)CO)C(=O)c2cc(-c3ccc(C#N)cc3)cnc2O[C@H]1CN(C)Cc1ccccn1,x,x,-1,x,x
CC(C)NC(=O)N(C)C[C@H]1Oc2ncc(C#CC3CCCC3)cc2C(=O)N([C@@H](C)CO)C[C@@H]1C,x,x,-1,x,x
Cc1cc(C(=O)COC(=O)c2ccc[nH]c2=O)c(C)n1-c1ccccc1F,-51*,8,x,-14,-64
Cc1ccc(C)c(NC(=O)C2COc3ccccc3O2)c1 (configuration not stated),10,10,17,x,9
N#CCCN1CCN(C(=S)c2ccc(-c3ccc(Cl)cc3)o2)CC1,12,1,17,58,22
O=C(NCC[C@@H]1CC[C@H](NC(=O)c2ccc3c(c2)OCO3)[C@@H](CO)O1)Nc1cc(F)ccc1F,x,x,1,x,x
CC(C)Oc1cc(O)c2c(=O)c(-c3ccc(O)cc3)coc2c1,31,8,2,52,47
O=C(C1CC12CCCC2)N1CCC(CO)(Cc2ccccc2Cl)CC1 (configuration not stated),0,56*,x,5,3
CC(C)C[C@@H](CSc1ccccc1)N1CCN(C)CCC1=O,0,12,0,13,0
CN1C(=O)c2cc(NC(=O)Cc3cccs3)ccc2OC[C@H]2O[C@@H](CC(=O)O)CC[C@H]21,x,x,-2,x,x
c1ccc(N2CCN(c3cnc4ccccc4n3)CC2)cc1,34,x,-2,55,75*
c1ccc(Oc2cccc(OCCn3cncn3)c2)cc1,-57*,3,x,-3,-69
O=C(CCCc1ccccc1)Nc1ccccc1[N+](=O)[O-],14,2,53*,44,18
CCCC#Cc1cnc2c(c1)C(=O)N([C@H](C)CO)C[C@H](C)[C@@H](CN(C)C(=O)c1cccc(F)c1)O2,x,x,5,x,x
Clc1ccc(Cc2noc(-c3cccs3)n2)cc1,37,x,63*,112*,48
CC(=O)c1ccc(OCc2cc(C(=O)NCCN3CCCC(O)C3)no2)cc1 (configuration not stated),0,-1,3,-6,-16
CC(=O)c1cnc2c(-c3ccccc3)cnn2c1C,15,x,u,27,6
COc1cccc(CN(C)C[C@@H]2OCc3cn(nn3)CCCC(=O)N([C@@H](C)CO)C[C@@H]2C)c1,x,x,-2,x,x
CC(C)(C)c1ccc(OCCCC(=O)Nc2ccc(S(N)(=O)=O)cc2)cc1,26,-2,x,-32,56*
Cc1ccc(-n2cc(CN3CCN(Cc4nccn4C)CC3)c(-c3ccc(F)cc3)n2)cc1,32,1,-22,35,55*
CC1(C)Cc2c(C#N)c(N3CCCC3)nc(-c3ccco3)c2CO1,57,-6,4,-14,111*
CC(C)(C)C(=O)c1cnc(Nc2ccccc2Cl)s1,12,x,u,144*,42
COc1ccccc1Nc1nc(-c2cccc([N+](=O)[O-])c2)cs1,-2,27,x,x,14
C[C@@H]1CCCCO[C@@H](CN(C)C(=O)c2ccccc2)[C@@H](C)CN([C@@H](C)CO)C(=O)c2cc(NC(=O)CCC(F)(F)F)ccc2O1,x,x,1,x,x
Cn1c(SCc2c(Cl)cccc2Cl)nnc1-c1cccs1,x,x,48*,36,x
SMILES,HSF1 inhib,Wnt bcat act,esBAF inh,MITF act,HSF-1 act
O=C1/C(=C/c2ccccc2[N+](=O)[O-])COc2ccccc21,110,-7,56*,-83,141*
CSc1cccc2sc(NC(=O)C3=COCCO3)nc12,21,6,57*,68,28
COc1ccc(-c2csc(C(NC(C)=O)c3cccc(F)c3)n2)cn1 (configuration not stated),x,-1,-11,x,x
Cn1cc([N+](=O)[O-])cc1-c1nc2ccccc2n1C,6,1,2,x,-5
CCOC(=O)c1c(C)[nH]c(C(=O)COC(=O)c2ccncc2)c1C,4,-1,5,-5,9
O=C(NCC1CC1)[C@@H]1[C@@H](CO)[C@@H]2Cn3c(ccc(-c4ccccc4F)c3=O)[C@H]1N2Cc1cccnc1,x,x,2,x,x
CC(C)COc1ccc(C(=O)Nc2ncn[nH]2)cc1,5,6,45*,20,19
O=[N+]([O-])c1ccc(Cl)c(/C=N/n2c(-c3ccncc3)n[nH]c2=S)c1,155,4,0,-14,243*
COc1ccc(C(=O)Oc2ccc(C(C)=O)cc2)c(OC)c1,25,-1,24,x,60*
CN(C)Cc1cn(CC[C@@H]2CC[C@H](NS(=O)(=O)c3ccccc3)[C@@H](CO)O2)nn1,x,x,-4,x,x
Cc1ccccc1NC(=O)CC(C)S(=O)(=O)c1ccc2c(c1)NC(=O)CO2 (configuration not stated),17,-1,-2,-3,62*
Cc1ccc(OCc2nc(-c3ccc(Cl)cc3)n[nH]2)cc1,8,3,4,15,18
CC(=O)c1ccc(NC(=O)c2ccn(C(=O)OCC(C)C)n2)cc1,13,53*,x,18,8
COc1ccc(C2Nc3ccccc3C(=O)N2c2ccc(C)cc2)cc1Cn1nc(C)c([N+](=O)[O-])c1C (configuration not stated),24,16,86*,90*,32
Cc1cc(C)c(C#N)c(N2CCSCC2)n1,-1,62*,-8,14,12
O=C(NC1CCCC1)[C@@H]1[C@@H](CO)[C@@H]2Cn3c(ccc(C4=CCCC4)c3=O)[C@H]1N2CC1CC1,x,x,-5,x,x
Cc1ccc(-c2nc(N)n(C(=O)c3cccnc3)n2)cc1,20,9,43*,x,31
C=CCn1c(-c2csc(-c3ccccc3)n2)n[nH]c1=S,-5,1,6,5,7
Cc1nnc(SCC(=O)c2cc(C)n(-c3ccc4c(c3)OCO4)c2C)s1,-7,12,70*,25,33
O=[N+]([O-])c1ccccc1CSc1nnc2ccccn12,16,5,63*,34,24
O=C(Nc1ccc2c(c1)OCCO2)c1cc2sccc2n1Cc1ccccc1,-11,1,49*,14,-16
CC(C)CNC(=O)c1cccc(NC(=O)CSc2ccc(Cl)cc2)c1,8,0,x,2,14
O=C(NCCc1ccc(O)cc1)c1ccc(Cl)cc1,16,x,u,98*,27
CO[C@@H]1CN(C)C(=O)c2ccc(NC(=O)c3ccc(F)cc3)cc2OC[C@@H](C)N(C(=O)CN(C)C)C[C@@H]1C,x,x,-7,x,x
Cc1ccc(O)c(N=Cc2cccs2)c1,-1,x,x,-10,16
COc1cc(NC(=O)C2=C(N3CCOCC3)/C(=C/c3ccc(Cl)cc3)CC2)cc(OC)c1OC,31,x,x,-4,27
N#CCc1nc2n(n1)Cc1ccccc1-2,0,x,-5,7,5
C[C@@H]1CN([C@H](C)CO)C(=O)c2cc(C#CC3(O)CCCC3)cnc2O[C@H]1CN(C)Cc1cccnc1,x,x,3,x,x
Cc1ccnc(NC(=O)c2oc3ccccc3c2C)c1,12,-5,-12,6,25

# Screens as filed in PubChem.
